Experiment [1] relates to Human papillomavirus type 1a protein E7 (residues 44-93). As to the kind of experiment: HPV1a E7 fragment binders on microarrays, primary screen, biochemical, small-molecule microarray, residues 44-93, 635 nm fluorescence (AID 1108).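 Also: E7 fragment applied at 1 µg/mL in TBST for 1 h at 4 C; score combines spot fluorescence with its signal to noise ratio.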 The conditions noted are these: small-molecule microarray binding, fluorescence 635 nm; higher = more signal.
The nature of experiment [2]: modulators of HCV replicon luciferase signal, primary screen, HCV replication inhibitor project, Huh7 cells, luciferase reporter (AID 1109).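 Also: huh7 hepatoma cells harbouring a luciferase neomycin HCV replicon reporter; luciferase luminescence as measure of HCV replicon replication; test concentration not given here.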 The conditions noted are these: 48 h, higher = more signal.
For experiment [3], the target named is Left-right determination factor 2 (Homo sapiens) (UniProt O00292). The experiment is described as follows: LEFTY2 binders on small-molecule microarrays, primary screen, biochemical, small-molecule microarray, 635 nm fluorescence scan (AID 1110). The conditions noted are these: LEFTY2 binding, higher = more signal.
Left-right determination factor 2 (Homo sapiens), sequence (O00292 whole entry, looked up): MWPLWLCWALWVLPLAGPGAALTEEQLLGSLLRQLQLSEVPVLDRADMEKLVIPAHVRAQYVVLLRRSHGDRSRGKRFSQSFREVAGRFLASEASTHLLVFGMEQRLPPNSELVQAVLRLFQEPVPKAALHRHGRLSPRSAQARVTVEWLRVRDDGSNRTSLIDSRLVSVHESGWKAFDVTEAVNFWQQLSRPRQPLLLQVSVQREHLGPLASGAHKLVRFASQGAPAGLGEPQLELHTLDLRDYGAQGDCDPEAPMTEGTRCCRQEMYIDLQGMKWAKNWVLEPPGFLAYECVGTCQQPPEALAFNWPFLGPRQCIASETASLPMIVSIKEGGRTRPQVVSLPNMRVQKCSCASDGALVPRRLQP
The target in experiment [4] is Calmodulin-1 (Homo sapiens) (UniProt P0DP23). The experiment is described as follows: CALM1 binders on microarrays, EGTA buffer, profiling panel, biochemical, small-molecule microarray, Cy5-labelled CALM1 (AID 1111).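 Also: labelled calmodulin applied in Tris saline Tween buffer holding calcium plus EGTA and DTT.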 The conditions noted are these: Cy5-CALM1 binding fluorescence, higher = more signal.
For experiment [5] the target is unchanged. As to the kind of experiment: calcium-bound CALM1 binders on microarrays, profiling panel, artefact control for SMM control-protein annotation, biochemical, small-molecule microarray, Cy5-labelled CALM1, plus calcium (AID 1112).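 Also: score merges spot fluorescence with signal to noise from triplicate slides.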 The conditions noted are these: Cy5-CALM1 binding fluorescence, higher = more signal.
Experiment [6] is described as follows: small-molecule microarray binders of probe aWnt5a, primary screen, biochemical, biotinylated probe, 635/667 nm fluorescence (AID 1113).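 Also: score merges 667 nm fluorescence intensity with signal-to-noise per printed feature.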 The conditions noted are these: higher = more signal.
Experiment [7] in a line: small-molecule microarray binders of probe aShh, primary screen, biochemical, biotinylated probe, 635/667 nm fluorescence (AID 1114).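 Also: probe is biotin-labelled aShh protein from a stem cell growth factor screen; measures binding of labelled protein to compounds printed on the slide; score merges feature fluorescence at 667 nm with signal-to-noise.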 The conditions noted are these: higher = more signal.
The nature of experiment [8]: small-molecule microarray binders of probe aNog, primary screen, biochemical, biotinylated probe, 635/667 nm fluorescence (AID 1115).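 Also: probe is biotinylated aNog protein used at 0.15 µg/mL for 1 h at 4 C; z-score combines 667 nm fluorescence of each spot with its signal to noise.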 The conditions noted are these: higher = more signal.
Experiment [9] deals with Torsin-1A-interacting protein 1 (Homo sapiens) (UniProt Q5JTV8). As to the kind of experiment: LAP1 binders from COS7 cell lysate, primary screen, small-molecule microarray, 635/667 nm fluorescence (AID 1116). The conditions noted are these: COS7-hLAP1 lysate binding, 635 nm fluorescence, higher = more signal.
Torsin-1A-interacting protein 1 (Homo sapiens), sequence (Q5JTV8 whole entry, looked up): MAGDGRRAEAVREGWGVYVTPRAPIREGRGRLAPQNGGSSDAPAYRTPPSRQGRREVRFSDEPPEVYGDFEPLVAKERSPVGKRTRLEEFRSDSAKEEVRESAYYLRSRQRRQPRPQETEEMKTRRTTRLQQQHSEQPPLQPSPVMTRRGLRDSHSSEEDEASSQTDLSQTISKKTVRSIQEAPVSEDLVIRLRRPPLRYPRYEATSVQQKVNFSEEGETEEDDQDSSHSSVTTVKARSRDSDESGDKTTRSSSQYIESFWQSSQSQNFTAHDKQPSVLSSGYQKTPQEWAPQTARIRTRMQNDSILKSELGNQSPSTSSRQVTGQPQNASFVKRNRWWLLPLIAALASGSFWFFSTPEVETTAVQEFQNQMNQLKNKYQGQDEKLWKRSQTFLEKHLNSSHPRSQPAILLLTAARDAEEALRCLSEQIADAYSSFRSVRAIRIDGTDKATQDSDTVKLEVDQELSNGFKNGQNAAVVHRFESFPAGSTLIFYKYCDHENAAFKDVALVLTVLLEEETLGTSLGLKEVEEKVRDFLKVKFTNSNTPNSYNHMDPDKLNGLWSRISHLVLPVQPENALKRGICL
Experiment [10] addresses Alpha-bungarotoxin (Bungarus multicinctus) (UniProt P60615). As to the kind of experiment: alpha-bungarotoxin binders on microarray, profiling panel, artefact control for SMM control protein annotation, biochemical, small-molecule microarray, Alexa647 label, 635/667 nm fluorescence (AID 1117). The conditions noted are these: alpha-BTX-A647 binding fluorescence, higher = more signal.

For another experiment, the target named is Albumin (Bos taurus) (UniProt P02769). As to the kind of experiment: bovine serum albumin binders on microarray, profiling panel, artefact control for SMM control protein annotation, biochemical, small-molecule microarray, Alexa647 label, 635/667 nm fluorescence (AID 1118).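 Also: score merges 667 nm emission intensity and signal-to-noise per printed compound spot.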 The conditions noted are these: BSA-A647 binding, fluorescence 635 nm, higher = more signal.
Albumin (Bos taurus), sequence (P02769 whole entry, looked up): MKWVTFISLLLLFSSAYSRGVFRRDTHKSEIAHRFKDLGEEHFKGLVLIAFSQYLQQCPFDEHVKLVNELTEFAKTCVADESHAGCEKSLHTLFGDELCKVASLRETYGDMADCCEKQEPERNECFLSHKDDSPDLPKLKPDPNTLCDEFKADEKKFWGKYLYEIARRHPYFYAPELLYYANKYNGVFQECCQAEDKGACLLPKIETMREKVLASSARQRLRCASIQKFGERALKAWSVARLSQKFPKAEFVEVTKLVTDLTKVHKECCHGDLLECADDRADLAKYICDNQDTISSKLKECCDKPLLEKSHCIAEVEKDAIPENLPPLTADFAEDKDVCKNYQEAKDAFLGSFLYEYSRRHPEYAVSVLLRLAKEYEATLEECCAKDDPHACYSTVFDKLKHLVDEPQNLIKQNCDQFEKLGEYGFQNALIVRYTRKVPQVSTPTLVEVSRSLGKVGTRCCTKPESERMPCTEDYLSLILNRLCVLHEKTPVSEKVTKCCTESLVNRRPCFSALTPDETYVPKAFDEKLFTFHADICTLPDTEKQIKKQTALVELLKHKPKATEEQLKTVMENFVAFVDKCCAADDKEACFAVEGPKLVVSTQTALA

Experiment [11] can be described thus: small-molecule microarray binders of probe aXIP, primary screen, biochemical, NeuroSMM set, 635/667 nm fluorescence (AID 1119).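 Also: probe is the protein aXip251-270 applied at 1 µg/mL to compound-printed slides; binding of probe to printed compounds measured as 667 nm fluorescence plus signal to noise.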 The conditions noted are these: higher = more signal, called active from +8 up or from −8 down.
Experiment [12] can be described thus: small-molecule binders of probe aNOTCH3, primary screen, biochemical, small-molecule microarray, 635/667 nm fluorescence (AID 1120).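 Also: probe is a biotin-tagged antibody raised against NOTCH3 rather than NOTCH3 protein; score merges spot fluorescence near 667 nm with spot signal to noise.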 The conditions noted are these: higher = more signal.
A short description of experiment [13]: small-molecule binders of probe aNOTCH2, primary screen, biochemical, small-molecule microarray, 635/667 nm fluorescence (AID 1121).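 Also: score merges feature fluorescence read at 667 nm with its signal to noise.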 The conditions noted are these: higher = more signal.
The target of experiment [14] is Carbonic anhydrase 2 (Homo sapiens) (UniProt P00918). The experiment is described as follows: CAII small-molecule binders, profiling panel, biochemical, small-molecule microarray, Alexa647-labelled CAII (AID 1122). The conditions noted are these: CAII-A647 binding fluorescence, higher = more signal.
Experiment [15] is described as follows: COS7 lysate on small-molecule microarray, probe aHis, 635 nm (AID 1123).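 Also: z-score combines 667nm fluorescence intensity with signal-to-noise per printed compound spot.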 The conditions noted are these: COS7 cell lysate, fluorescence, higher = more signal.
A short description of experiment [16]: compound binding in COS7 lysate, probe aLAP1, primary screen, cell lysate, small-molecule microarray (AID 1124).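 Also: lysate comes from COS7 cells expressing LAP1 and is applied at 0.3 µg/mL; score merges spot fluorescence near 667 nm with signal-to-noise over triplicate slides.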 The conditions noted are these: probe aLAP1, fluorescence, higher = more signal.
In the next experiment the test system is Sam68 (KHDRBS1). The experiment is described as follows: Sam68 small-molecule binders, primary screen, biochemical, small-molecule microarray, 635 nm fluorescence (AID 1125).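 Also: score merges 667 nm channel intensity with signal to noise over triplicate slides.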 The conditions noted are these: small-molecule microarray binding, higher = more signal.
Experiment [17] deals with Chordin-like protein 2 (CHRDL2). The experiment is described as follows: CHRDL2 small-molecule binders, primary screen, biochemical, small-molecule microarray, 635 nm fluorescence (AID 1126).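 Also: printed compound slides probed with Chrdl2 protein at 4 µg/mL for 1 h at 4 C; score merges 667 nm emission intensity with signal to noise over three replicate slides.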 The conditions noted are these: small-molecule microarray binding, fluorescence 635 nm; higher = more signal.
The target of experiment [18] is Concanavalin-A (Canavalia ensiformis) (UniProt P02866). The experiment is described as follows: ConA small-molecule binders, primary screen, artefact control for SMM control protein annotation, biochemical, small-molecule microarray, Alexa647 label, 635 nm (AID 1127).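 Also: z combines 667 nm emission intensity with signal-to-noise across three replicate slides.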 The conditions noted are these: ConA-A647 binding fluorescence, higher = more signal.
Concanavalin-A (Canavalia ensiformis), sequence (P02866 whole entry, looked up): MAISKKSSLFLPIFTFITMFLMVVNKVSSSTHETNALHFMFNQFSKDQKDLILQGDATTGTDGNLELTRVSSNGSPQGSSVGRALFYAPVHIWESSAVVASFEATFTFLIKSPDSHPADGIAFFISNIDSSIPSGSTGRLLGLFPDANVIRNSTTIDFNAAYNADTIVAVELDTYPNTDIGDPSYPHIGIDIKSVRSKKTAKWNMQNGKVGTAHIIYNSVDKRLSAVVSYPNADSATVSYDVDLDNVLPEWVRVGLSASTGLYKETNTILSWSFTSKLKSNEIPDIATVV

Activity calls are given as the source filed them.

Alpha-bungarotoxin (Bungarus multicinctus), sequence (P60615 whole entry, looked up): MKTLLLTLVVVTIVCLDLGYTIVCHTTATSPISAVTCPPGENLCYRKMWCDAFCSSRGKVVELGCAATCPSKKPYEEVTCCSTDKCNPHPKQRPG

`O=C1C[C@@](C(=O)NCc2ccccc2)(c2ccc([N+](=O)[O-])cc2)[C@@H](c2ccc(CO)cc2)N1CC12CC3CC(CC(C3)C1)C2`: the composite z-score was 1.37 in experiment [1]; 0.31 in [3]; 0.35 in experiment [4]; 0.159 in experiment [5]; -0.101 in [6]; -0.512 in [7]. Besides, the composite z-score in experiment [8] was -0.374; in experiment [9] it was 0.538; in experiment [10], 0.766; with Albumin (Bos taurus) it was -0.0057; in [12] it was -0.128; in experiment [13], -0.14. The composite z-score in [14] amounted to 0.479; in experiment [15], 1.37; in experiment [16], 2.12; with Sam68 (KHDRBS1), 1.31; in experiment [17], 0.119; in experiment [18] it was 0.89. The compound further came in with a z-score in experiment [2] of -2.95. Moreover, in experiment [11], the composite Z-score was -0.36 (inactive).

With `CCCC=C(CCC)[C@@H](NC(=O)OCC(C)C)c1ccccc1`, the composite z-score in experiment [1] was 0.861; in experiment [3] it was -0.0453; in experiment [4], 1.65; in experiment [5] it was 0.438; in experiment [6], 0.806; in experiment [7] it was 0.717. In addition, the composite z-score in experiment [8] was 1.99; in [9] it was 0.226; in [10] it was 0.703; with Albumin (Bos taurus) it was 0.923; in experiment [12] it was 1.03; in experiment [13], -0.0141. The composite z-score was 0.611 in experiment [14]; 1.6 in experiment [15]; -0.182 in experiment [16]; 1.31 in the experiment with Sam68 (KHDRBS1); -1.42 in experiment [17]; 1.1 in experiment [18]. Further, the z-score in [2] was -1.18. Further, the composite Z-score in experiment [11] was -0.254 (inactive).

As for `COC(=O)C(CC#Cc1ccc2c(c1)[C@]1(C(=O)N2)[C@H](c2ccccc2OCCO)N2[C@H](c3ccccc3)[C@H](c3ccccc3)OC(=O)[C@H]2[C@@H]1C(N)=O)C(=O)OC`, the composite z-score in experiment [1] was 0.599; in [3], -0.0862; in experiment [4], 1.33; in [5], 0.116; in [6], 0.349; in experiment [7], 0.679. Moreover, the composite z-score in [8] turned out to be 2.29; in experiment [9], 1.21; in experiment [10] it was 2.45; with Albumin (Bos taurus) it was 0.468; in experiment [12] it was 0.631; in experiment [13], 0.25. For the same compound, the composite z-score in [14] came out at 0.672; in experiment [15] it was 2.09; in experiment [16], 0.493; with Sam68 (KHDRBS1), 0.519; in experiment [17] it was 0.0031; in experiment [18], 0.736. Besides, the z-score in experiment [2] is -2.95. For the same compound, the composite Z-score in experiment [11] was 0.389 (inactive).

In the case of `CC(C)N1CC=CC23O[C@@H]4C=CCOC(=O)[C@@H]4[C@H]2C(=O)N(CCCCCO)[C@@H]3C1=O` (stereo not given in full), the composite z-score in experiment [1] was -0.608; in experiment [3], -0.624; in experiment [4] it was 0.0459; in experiment [5] it was 0.395; in [6], -0.18; in experiment [7] it was 0.0723. Besides, the composite z-score in [8] is -0.198; in experiment [9] it was 1.33; in experiment [10], -0.35; in the experiment with Albumin (Bos taurus), 1.02; in [12], -0.12; in experiment [13], -0.153. For the same compound, the composite z-score in experiment [14] is 0.733; in [15], 1.64; in [16] it was 0.915; with Sam68 (KHDRBS1), -0.135; in [17], -0.574; in experiment [18], 0.823. The compound further displayed a z-score in [2] of -0.147. Besides, the composite Z-score in [11] is -0.194 (inactive).

As for `[N-]=[N+]=Nc1ccccc1C[C@@]1(C(=O)N2CCCCC2)N=C(c2ccc(OCCCO)cc2)O[C@@H]1c1ccccc1N=[N+]=[N-]`, the composite z-score in experiment [1] is 0.869; in [3], -0.145; in [4], 1.6; in experiment [5] it was 1.04; in experiment [6], 0.151; in [7] it was 0.778. Further, the composite z-score turned out to be 0.353 in [8]; 0.71 in experiment [9]; 2.09 in experiment [10]; 0.998 in the experiment with Albumin (Bos taurus); 0.384 in experiment [12]; 0.0564 in [13]. The composite z-score is 0.299 in experiment [14]; 1.33 in [15]; 0.158 in [16]; 1.32 in the experiment on Sam68 (KHDRBS1); -0.501 in [17]; 1.12 in experiment [18]. Further, in [2], the z-score was -2.71. The composite Z-score in [11] was 0.203 (inactive).

For `CC(=O)n1cc(C(O)C2C=CC3C(=O)NC(=O)C3N2Nc2ccccn2)c2ccccc21` (stereo not given), the composite z-score was -0.0484 in experiment [1]; 0.0729 in [3]; -0.2 in [4]; -0.36 in experiment [5]; -0.124 in experiment [6]; -0.138 in experiment [7]. Also, the composite z-score in [8] is -0.0615; in experiment [9], -0.19; in experiment [10] it was 0.751; with Albumin (Bos taurus) it was 0.281; in experiment [12] it was -0.116; in experiment [13] it was -0.176. For the same compound, the composite z-score turned out to be 0.817 in experiment [14]; 0.688 in experiment [15]; 0.248 in [16]; 0.0906 with Sam68 (KHDRBS1); 0.549 in experiment [17]; 0.551 in [18]. This compound also showed a z-score in experiment [2] of -0.75. In [11], the composite Z-score is -0.0662 (inactive).

Values taken from PubChem BioAssay.
